The entries come from a sample that favours hits as a whole.
Dicer processing: human Dicer pre-microRNA cleavage inhibition | AID 1347074 | Q9UPY3 | hit rate 6% among 47,000 | z-score at 25 µM | cat-ELCCA pre-miR-21 Dicer processing, chemiluminescence; active compounds read high; in the data active = z-score above about 3, passing the limit was not always enough;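 note: plate controls were vehicle for no effect and no enzyme for full effect; higher signal means more uncleaved substrate so more Dicer inhibition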
Starred values were filed as active, the others as inactive.

SMILES	Dicer processing
CCOC(=O)Nc1ccccc1C(=O)OC	5.39*
CN1C(=O)CN(C2CCCCC2)C(=O)c2ccccc21	2.52
NC(=O)c1nn2c(c1Br)NC(c1ccccc1)CC2C(F)(F)F (configuration not stated)	3.76*
Cc1[nH]nc(NCCc2ccccc2)c1[N+](=O)[O-]	0.44
C=CCn1c(NCc2ccc(N(CC)CC)cc2)nc2ccccc21	2.31
CCOC(=O)c1sc(S(C)=O)c2c1CC(c1ccccc1)CC2=O (configuration not stated)	1.6
CSc1nnc2c(n1)OC(c1ccc(Br)cc1)Nc1ccccc1-2 (configuration not stated)	5.43*
CCN(CC)CCn1c(=O)c(Cc2ccc(OC)cc2)nc2ccccc21	-1.19
FC(F)(F)c1cc(C(F)(F)F)n2ncc(-c3nc(-c4ccc(Cl)cc4)cs3)c2n1	0.48
CSc1cccc(NC(=O)CSc2ccc(C(F)(F)F)cn2)c1	0.4
CCOC(=O)c1nnn(-c2nonc2N)c1-c1cccs1	-0.05
CCCNC(=O)c1nn2c(c1Br)NC(c1cccs1)CC2C(F)(F)F (configuration not stated)	-0.29
CCCN1C(=O)C(O)(CC(=O)c2ccco2)c2ccccc21 (configuration not stated)	0.02
O=C(Nc1ccc(N2CCOCC2)cc1)c1cc2cc(Cl)ccc2[nH]1	4*
Cc1cc(Nc2ccc(Cl)c(C(=O)O)c2)n2ncnc2n1	1.88
CCN(CC)OC(=O)c1ccc(Oc2ccc(Cl)cc2)c([N+](=O)[O-])c1	1.11
CC(C)c1ccc(C2C3CCc4ccccc4C3=NN2CCO)cc1 (configuration not stated)	3.09*
COc1ccc(C2C(C(=O)c3cccs3)=C(O)C(=O)N2CCCN2CCOCC2)cc1OC (configuration not stated)	-1.07
COc1ccc(Br)cc1CNc1cc(C)cc(C)c1	3.61*
Cc1nn(-c2ccc(Cl)cc2)c2nc(-c3ccco3)cc(C(F)(F)F)c12	4.73*
CCOC(=O)C1=C(C)Nc2nnnn2C1c1cc(Br)ccc1OC (configuration not stated)	47.5*
Cc1ccc(O)c(C2=NN3C(C2)c2cc(Cl)ccc2OC3c2cccnc2)c1 (configuration not stated)	-0.6
O=C(O)CC(Sc1nc2sc3c(c2c(=O)[nH]1)CCCC3)C(=O)O (configuration not stated)	-0.14
Cc1nc2ccc(Br)cc2c(=O)o1	-0.27
CCc1ccc(S(=O)(=O)Nc2ccc3oc4c(c3c2)CCCC4)cc1	2.13
SMILES	Dicer processing
O=C(Nc1ccc(Cl)cc1)N1N=C2c3ccccc3CCC2C1c1cccs1 (configuration not stated)	-0.38
N#C/C(=C\Nc1ccccn1)C(=O)c1ccccc1	0.39
CCOC(=O)C(=CNc1ccc(F)c(C#N)c1)C(=O)OCC	3.42*
N#C/C(=N\Nc1cc(C(F)(F)F)cc(C(F)(F)F)c1)S(=O)(=O)c1cccs1	0.92
COc1ccc(OC)c(C2C(C#N)=C(C)NC3=C2C(=O)CC(c2ccccc2)C3)c1 (configuration not stated)	0.45
N#Cc1c(-c2ccccc2)nc(N/N=C/c2cccs2)[nH]c1=O	3.79*
COC(=O)CNC(=O)CS(=O)(=O)C(C)C	-0.88
COc1ccccc1C1SCCN1S(=O)(=O)c1ccc(Br)cc1 (configuration not stated)	2.64
O=C(Nc1sc2c(c1C(=O)Nc1ccccc1)CCCCC2)c1ccco1	2.82
CC(=O)Nc1nc2ccc(NC(=O)C3CCCCC3)cc2s1	0.1
O=C(O)c1cccnc1C(=O)N1CCc2c([nH]c3ccccc23)C1C(F)(F)F (configuration not stated)	0.23
O=c1[nH]nc(Cc2ccccc2)c2ccccc12	3.98*
N=c1scc(-c2ccc(Cl)cc2)n1-c1ccccc1N1CCOCC1	0.25
CCc1ccc(C(=O)CC2(O)C(=O)Nc3c(C)cccc32)cc1 (configuration not stated)	0.33
Clc1cc(Cl)c2c(c1)C=C1CCCCC1(N1CCCC1)O2 (configuration not stated)	0.79
COc1ccc(N2C(=O)CC(Sc3nc(C)c4ccccc4n3)C2=O)cc1 (configuration not stated)	1.71
CSc1nc(COc2ccccc2Cl)nc(-c2cccs2)c1C#N	-1.7
O=S(=O)(Nc1nc(-c2ccc(Cl)cc2Cl)cs1)c1ccc(Cl)cc1	10.4
CCCN(C(=O)CC#N)C(=O)Nc1ccccc1C	0
O=C(Nc1ccc(Cl)cc1)Nc1nnc(-c2ccccc2Br)s1	1.54
Cc1[nH]n(-c2ccccc2)c(=O)c1N=Nc1c(C)n(C)n(-c2ccccc2)c1=O	-3.97
CCCn1c(NCc2nc3ccccc3n2C)nc2ccccc21	0.58
O=C1c2ccc([N+](=O)[O-])cc2C(=O)N1CNc1ccc(Cl)cc1	2.09
Cc1onc(-c2c(Cl)cccc2Cl)c1NC(=O)NC(C)C	0.43
Cn1cnc2c1c(=O)n(CCNCCO)c(=O)n2C	1.4
SMILES	Dicer processing
Cc1ccc(N2C(=O)C3ON(c4ccccc4)C(c4ccccc4O)C3C2=O)cc1 (configuration not stated)	0.87
CCc1ccc(C2Nc3cccc4cccc(c34)N2)cc1	0.54
Cc1cc(-c2noc(COc3ccc(F)cc3F)n2)c2ccccc2n1	0.06
CCOC(=O)C(C)Oc1ccc2c(=O)c(Oc3cccc(C)c3)c(C(F)(F)F)oc2c1 (configuration not stated)	-0.91
NC(=O)c1sc(-c2ccccc2)cc1NS(=O)(=O)c1ccc(F)cc1	-0.57
CC1=CC(C)(C)N(C(=O)Nc2ccc(C)cc2)c2ccc(C)cc21	-0.67
CCc1nn2c(N)c(C#N)cnc2c1-c1ccc(OC)cc1	0.77
COc1ccc(C2Nc3ccccc3NC3=C2C(=O)CC(c2ccccc2)C3)cc1O (configuration not stated)	1.47
COC(=O)c1sc(-c2ccc(Cl)cc2)cc1NC(=O)c1cc(C)nn1C	-0.98
Cc1[nH]n(-c2ccccc2)c(=O)c1N=Nc1ccc(N2CCCCC2)cc1	3.64*
COc1cccc2c1c(NS(=O)(=O)c1cc(Cl)sc1Cl)nn2C	-2.93
O=C1C(=O)N(CCCN2CCOCC2)C(c2cccc(Br)c2)/C1=C(\O)c1ccccc1 (configuration not stated)	-4.39
COc1ccc(-c2ncnn2-c2sc3c(c2C#N)CCCC3)cc1OC	-5.02
C=CCNC(=O)c1cc2c(n(-c3ccc(Cl)cc3)c1=O)CC(C)(C)CC2=O	1.88
O=C1/C(=C/c2ccc(Cl)cc2)N=C(c2ccccc2)N1CCc1ccc(Cl)cc1	4.24*
COc1ccc(-n2cccc2)c([N+](=O)[O-])c1	-0.45
CC(C)=CCC(C#N)(CC=C(C)C)C(=O)O	-1.33
COC(=O)CSc1nc(-c2ccccc2)cc(-c2ccc(OC)cc2)c1C#N	0.14
O=C1c2cccc3cccc(c23)C(=O)N1c1ccccc1O	-0.02
CCOC(=O)CC(=O)CSc1nnc(NC(=O)c2c(F)cccc2F)s1	-1.12
O=C(Nc1ccc(Cl)cc1)N1CCOCC1	0.1
CCOc1ccc(-c2nc(C#N)c(N3CC(C)OC(C)C3)o2)cc1 (configuration not stated)	0.5
Nc1nc2ccc(-c3nc4ccccc4o3)cc2s1	1.84
CN(C)c1ccc(C(=O)CC2(O)C(=O)N(Cc3ccc(Cl)cc3)c3ccccc32)cc1 (configuration not stated)	-1.67
COCCOC(=O)C1=C(C)NC2=C(C(=O)CCC2)C1c1ccc(F)c(F)c1 (configuration not stated)	27.7

Bioassay records from PubChem.
